Sampled rows, rich in hits. Any-hit rate of the full collection: about 6%.
D3 antag: blocks the human D3 dopamine receptor; D3R cells, DiscoveRx beta-arrestin luminescence, antagonist mode; hits give low values; hit rate 2.5% among 360,000; max response, negative = inhibition, %; AID 652054; P35462; in the data active = max response below about -50%; inconclusive = no clear call, values can overlap the other calls; note: % is set by controls: 0 for no effect and ±100 for the full control effect
Target sequence (P35462 whole entry, looked up): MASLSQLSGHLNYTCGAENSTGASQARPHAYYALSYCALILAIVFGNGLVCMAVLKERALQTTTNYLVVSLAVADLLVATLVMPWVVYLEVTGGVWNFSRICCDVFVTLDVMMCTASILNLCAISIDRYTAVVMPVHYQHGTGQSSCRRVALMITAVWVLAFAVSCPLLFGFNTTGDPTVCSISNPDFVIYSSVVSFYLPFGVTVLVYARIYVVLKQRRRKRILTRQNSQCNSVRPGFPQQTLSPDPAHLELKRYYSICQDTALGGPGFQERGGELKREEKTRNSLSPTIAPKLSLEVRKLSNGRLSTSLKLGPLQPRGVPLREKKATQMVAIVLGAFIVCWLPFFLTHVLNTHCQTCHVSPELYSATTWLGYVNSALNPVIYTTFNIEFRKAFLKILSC
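Cells plated overnight at 1500 cells/well, then exposed to library compounds with dopamine controls for 90 minutes at 37 degrees C. DiscoveRx reagent added for 30–60 minutes at room temperature; luminescence read, quantitative HTS format.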
BCR signal inh: inhibitors of chronic active B-cell receptor signaling. ABC-DLBCL IkBa-CBG/CBR reporter, luminescence ratio, 4 h. Potency, µM (titrated, usually from 46.1 µM), without a hit: at the top dose activity change, negative = inhibition, hits mostly inhibitors. hit rate 0.05% among 340,000. AID 493014; active = well fitted inhibition curve with a large enough effect in the signal ratio, with a control signal flat, not every such curve was filed as active; inconclusive = small, poorly fitted or top-dose-only effect, or effect the other way, or a change in a side signal; the % refers to the signal ratio;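 note: potency is the fitted concentration of half-maximal effect; plate controls were basal doxycycline-induced cells for no effect and cells given 10 µM MG132 for full effect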
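TMD8 human ABC-DLBCL cells with doxycycline-inducible IκBα–green luciferase fusion and unfused red luciferase, in 0.5% FBS medium; compounds up to 46 uM, 4 h at 37C. Green/red luminescence ratio, filter-overlap corrected, fitted to concentration-response curves.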
D1 PAM: potentiators of human D1 dopamine receptor | P21728 | HEK293 TREx D1 cells, calcium flux, dopamine EC20 potentiation | potentiation, % at 10 µM | hit rate 0.036% among 360,000 | AID 504651; in the data active = potentiation above about 30%; note: 0% is about no effect
D1 antagonist: blocks dopamine activation of the human D1 receptor. P21728. hit rate 3.2% among 360,000. AID 504652. HEK293 TREx D1 cells, calcium flux, dopamine EC80; hits give low values. activity change, negative = inhibition, % at 10 µM; in the data active = activity change below about -30%; note: % is set by controls: 0 for no effect and ±100 for the full control effect
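Tetracycline-induced HEK293 Trex D1 cells, force-coupled to calcium, dye-loaded; compounds added and read 180 s, then EC80 dopamine added and calcium flux tracked kinetically another 180 s.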
DRD3 agonist: activates the human D3 dopamine receptor; D3R DiscoveRx beta-arrestin cells, luminescence, 90 min; max activation, %; hit rate 0.58% among 410,000; in the data active = max activation above about 30%; note: 0% is about no effect
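Agonist-mode cell screen: cells plated at 1500/well and incubated overnight at 37 °C, then exposed to library compounds for 90 min at 37 °C. Detection reagent was added for 30–60 min at room temperature, and luminescence was read.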
D1 ag: activates the human D1 dopamine receptor; HEK293 T-REx D1 cells, calcium flux, agonist mode; activation, % at 2 µM; hit rate 1% among 360,000; in the data active = activation above about 30%; note: 0% is about no effect
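Agonism was scored from calcium flux recorded over 180 s (1 read/s) after pintool compound addition, following a 10-cycle baseline. Cells were inducible force-coupled HEK293 TREx D1, plated overnight at 30 C and loaded with no-wash calcium dye.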
Active calls of the source: *; ? = inconclusive; nt = no result shown; ! = a repeat was not active.

SMILES	D3 antag	BCR signal inh	D1 PAM	D1 antagonist	DRD3 agonist	D1 ag
O=C(CSc1nnc(CNc2ccc(F)cc2)o1)OC1CCCCC1	-25	-7%	0	-31*	-2	2
CN1CCN(C2=C(Cl)C(=O)c3ccccc3C2=O)CC1	?	nt	nt	nt	-20	nt
CCCS(=O)(=O)NC(=O)C1(C)CCN(C(=O)c2cc(-c3cccs3)oc2C)C1 (stereo unspecified)	1	nt	nt	nt	4	nt
COC(=O)c1c(NC(=O)COc2ccc(Cl)cc2C)sc2c1CCCCC2	nt	nt	1	-11	-2	0
CN1CCN(C(=O)CSc2nnc(COc3ccccc3)o2)CC1	11	0%	0	-1	0	4
CCC(CC)C(=O)Nc1ccc(-c2cn3cccnc3n2)cc1	-5	11%	-4	-31*!	-3	0
CC(C)CNC(=O)NC1(C(F)(F)F)Oc2ccccc2O1	5	-28%	-5	6	2	2
COc1ccc(CN2CCC(C(=O)NC(C)c3cccc4ccccc34)CC2)cc1 (stereo unspecified)	?	nt	nt	nt	-10	nt
Cc1ccc(/C=N/NC(=O)c2nnn(-c3nonc3N)c2-c2ccccc2)o1	-16	6%	-4	-15	4	34*
Cn1cccc1-c1cc(C(=O)N/N=C/c2cc(Br)ccc2O)[nH]n1	16	-13%	-10	-13	11	5
COCCCN(C(=O)c1ccco1)c1nc(-c2cc(OC)ccc2OC)cs1	4	?	5	-41*	23	6
CN1CCN(c2ccccc2NC(=O)c2ccc(N3CCCCC3)c([N+](=O)[O-])c2)CC1	-2	?	-4	-2	-7	0
CCOC(=O)c1sc(NC(=O)Nc2cccc(Cl)c2)cc1C	-6	?	-15	-46*	7	9
Cc1ccc(/C=C/C(=O)N2CCN(c3ncccn3)CC2)o1	-24	?	-5	-43*	-8	2
O=C(Nc1ccc(Cc2ccncc2)cc1)c1ccc(N2CCOCC2)c([N+](=O)[O-])c1	-7	?	2	-44*	-8	12
O=C(c1ccc(F)cc1)N1CCN(C2CCC(c3ccccc3)CC2)CC1 (stereo unspecified)	7	1%	1	-41*	0	3
CCCCn1c(CNC(=O)c2ccc(OC)cc2)nnc1SCC(=O)Nc1ccccc1	nt	nt	-6	-69*	3	1
Cc1cccc(-n2[nH]c3c4c(ccc3c2=O)C(=O)c2ccccc2C4=O)c1	-64*	?	-7	-11	-5	-1
Nc1ccc(N)c([N+](=O)[O-])c1	nt	nt	nt	nt	-29	nt
O=C(CN1CCCN(S(=O)(=O)c2ccc(Br)cc2)CC1)Nc1cccc(C(F)(F)F)c1	nt	nt	-3	12	-6	2
COc1cccc(/C=C2\Sc3ccc(C(=O)NCc4cccnc4)cc3N(C)C2=O)c1	-11	?	-8	-17	-3	3
Cc1cccc(-n2cnc3cc(C(=O)NCc4ccccc4Cl)ccc32)c1	nt	?	0	13	-18	0
COc1ccc(C(C(=O)Nc2c(C)cccc2C)N2CCN(C)CC2)cc1 (stereo unspecified)	12	nt	nt	nt	4	nt
O=C(CN1CCC(NC(=O)c2ccccc2F)CC1)Nc1ccc2c(c1)OCO2	-11	-15%	-1	9	11	0
CSc1ccc(CN2CCC(C)(Oc3ccccc3)C2)cc1 (stereo unspecified)	-97*	nt	nt	nt	-11	nt
SMILES	D3 antag	BCR signal inh	D1 PAM	D1 antagonist	DRD3 agonist	D1 ag
CCCCCCSc1ccc(-c2nc3cc(C)ccn3c2NC2CCCCC2)cc1	36	1%	nt	nt	-12	nt
COc1ccc2ccccc2c1/C=N/NC(=O)c1ccc([N+](=O)[O-])cc1	-97*	?	-7	-6	-34	-1
C/C(=N/NC(=O)c1ccccc1)C(=O)O	4	?	-1	-31*	6	0
CCC(NC(=O)Nc1nnc(C(F)(F)F)s1)(C(F)(F)F)C(F)(F)F	-5	?	-11	-58*	7	31*
CCCCOC(=O)c1cccc(NC(=O)/C=C/c2ccccc2Cl)c1	nt	nt	-2	-16	5	16
CCOC(=O)CCCCN(Cc1ccccc1F)S(=O)(=O)c1ccc(F)c(C(=O)Nc2cc(Cl)cc(Cl)c2)c1	nt	10%	4	24	-2	32*
CC(C)CCn1c(=O)c2ccccc2n2c(CN3CCOCC3)nnc12	-54*	2%	-2	38	-8	0
O=C(C1CCC1)N1CCN(c2ccc(C(F)(F)F)cc2[N+](=O)[O-])CC1	7	-3%	-8	-40*	-4	10
C/C(=N\OC(=O)c1c(-c2c(F)cccc2Cl)noc1C)c1nccs1	14	?	-1	9	12	6
COc1ccc(C(CNC(=O)c2cc3c(s2)CCC(C)C3)N2CCOCC2)cc1 (stereo unspecified)	-103*	-2%	-2	-23	-28	1
CC(C)c1nnc(NC(=O)c2nc(S(=O)(=O)Cc3ccc(F)cc3)ncc2Cl)s1	-61*	?	5	-1	-22	2
CC1=NN(c2ccccc2)C(=O)/C1=C/N(C)C	8	?	-1	-13	0	0
CCOc1ccc(-n2c(=O)c3c(C)c(C)sc3n(Cc3cc(=O)n4cc(Cl)ccc4n3)c2=O)cc1	nt	nt	1	-42*	3	-1
Oc1c(C(Nc2ccccn2)c2cccnc2)cc(Cl)c2cccnc12 (stereo unspecified)	-121*	-10%	5	-3	-5	7
Cc1[nH]nc(N2CCCCCC2)c1[N+](=O)[O-]	-23	-5%	-9	-41*	0	1
CC1=C(C(=O)OC(C)C)C(c2cccs2)C(C(=O)OC(C)C)=C(C)N1	36	1%	-5	-32*	4	7
CCCNC(=O)c1ccc2c(=O)c(O)c(-c3ccc(F)cc3)[nH]c2c1	-13	-6%	-9	-59*	14	1
Cc1cc(C)cc(NC2=C(c3ccccc3)C(=O)c3ccccc32)c1	nt	nt	1	-23	5	1
